# Compounds with a hit are over-represented: about 19% of the library has one in this group of screens.
# TDP1 block: TDP1 (human) enzyme inhibition | Q9NUW8 | recombinant TDP1, AlphaScreen DNA substrate cleavage | Potency, µM (series often up to 130 µM), for the others: at the top dose activity change, negative = inhibition, hits mostly inhibitors | 350,000 tested, 0.28% active | AID 485290; note: potency is the fitted concentration of half-maximal effect; nearly all actives have a fitted effect of over 40% in size
# Target sequence (Q9NUW8 whole entry, looked up): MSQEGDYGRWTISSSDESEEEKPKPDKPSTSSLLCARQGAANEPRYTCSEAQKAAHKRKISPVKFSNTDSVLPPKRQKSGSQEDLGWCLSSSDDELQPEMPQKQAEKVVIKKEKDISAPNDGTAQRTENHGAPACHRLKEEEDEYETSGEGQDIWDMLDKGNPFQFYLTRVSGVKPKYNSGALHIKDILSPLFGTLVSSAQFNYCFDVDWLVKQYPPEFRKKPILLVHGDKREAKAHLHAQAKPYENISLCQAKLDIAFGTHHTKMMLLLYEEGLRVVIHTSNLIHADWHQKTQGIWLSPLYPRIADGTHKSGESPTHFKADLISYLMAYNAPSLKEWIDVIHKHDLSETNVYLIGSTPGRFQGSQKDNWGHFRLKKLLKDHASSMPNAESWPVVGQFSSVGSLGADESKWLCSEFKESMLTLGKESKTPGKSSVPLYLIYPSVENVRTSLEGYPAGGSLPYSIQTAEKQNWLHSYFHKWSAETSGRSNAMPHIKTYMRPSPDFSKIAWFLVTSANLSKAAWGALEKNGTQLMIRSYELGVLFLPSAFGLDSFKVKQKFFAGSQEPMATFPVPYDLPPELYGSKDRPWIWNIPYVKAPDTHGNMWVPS
#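 Compounds were preincubated with Tdp1 (1 nM final) for 15 min at room temperature before substrate (15 nM final) started a 5 min reaction; beads (10 ug/ml final) were then added for 10 min before AlphaScreen detection.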
# IL-1B inflam inh: inflammasome signaling inhibition, IL-1 beta readout. 360,000 tested, 4.7% active. AID 743279. THP-1 LPS/ATP IL-1B secretion, AlphaLISA, 16 h; active compounds read low. activity change, % at 57.5 µM; in the data active = activity change below about -50%; inconclusive = mostly about -30% to -49%
#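 Secreted IL-1B measured by AlphaLISA bead assay after 16 h compound exposure of THP-1 cells; compounds (final up to 57.5 uM) added 1 h before LPS (250 ng/mL) and ATP (1.25 mM) stimulation; lower signal means less secretion.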
# TDP1 cell CPT: DT40-hTDP1 cell growth loss with CPT; chicken DT40 Tdp1-/-;hTDP1 cells + 20 nM CPT, ATP luminescence, 48 h; Potency, µM (highest dose often 46.2 µM), inactives show top-dose activity change, negative = growth inhibition, actives largely listed as inhibitors; 420,000 tested, 12% active; note: potency is the fitted concentration of half-maximal effect; nearly all actives have a fitted effect of over 55% in size
#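 Chicken DT40 Tdp1-/- cells complemented with human TDP1, 400 cells/well, exposed to compounds plus 20 nM camptothecin for at least 48 h at 37 C; viability read as ATP content by CellTiter-Glo luminescence.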
# Giardia killer: Giardia lamblia killing | Giardia lamblia trophozoite viability | activity change, % at 7.66 µM, hits read low | 340,000 tested, 0.15% active | AID 540267; in the data active = activity change below about -80%; inconclusive = between about -30% and that limit;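 note: parasites exposed to compound for two days anaerobically before the ATP read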
#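 Viability, read as ATP luminescence: trophozoites at 100 cells/well, compound added, 48 hrs anaerobic at 37 deg C, then 15-30 min room-temperature development before reading.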
# ELG1 repair inh: ELG1-dependent DNA repair inhibition. HEK293T ELG1-luciferase reporter, luminescence, 16 h; DNA damage induced by 5-fluorouridine. 330,000 tested, 2.3% active. Potency, µM (series often up to 46.1 µM), for inactives: at the top dose activity change, negative = inhibition, most hits filed as inhibitors. AID 504467; note: potency is the fitted concentration of half-maximal effect; nearly all actives have a fitted effect of over 55% in size
#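 In this reporter screen, reduction of luminescence relative to DMSO vehicle indicated activity. Compounds and 5-fluorouridine were added together to 2,000 cells per well, incubated for 16 hr at 37 °C, then developed with ONE-Glo.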
# TDP1 cell noCPT: qHTS for Inhibitors of human tyrosyl-DNA phosphodiesterase 1 (TDP1): qHTS in cells in absence of CPT; DT40 Tdp1-/- hTDP1 cells, no CPT, ATP luminescence, 48 h; Potency, µM (highest dose often 46.2 µM), without a hit: top-dose activity change, negative = growth inhibition, hits mostly inhibitors; 420,000 tested, 15% active; note: potency is the fitted concentration of half-maximal effect; nearly all actives have a fitted effect of over 55% in size
#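 Camptothecin absent (DMSO only). Human TDP1-complemented DT40 knockout cells, 400 cells/well, 37 °C for minimum 48 hr; ATP measured via CellTiter-Glo, 30 min dark incubation, luminescence.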
# Starred values were filed as active, the others as inactive; ? = inconclusive; / = no result shown. Unless noted, calls come from the whole dose curve; as a rule, active = well fitted curve in the direction sought with a large enough effect; inconclusive = small, poorly fitted or top-dose-only effect, or another doubt; inactive = no such curve, though single readings can be large; an effect the other way counts as inactive or inconclusive. % is set by controls: 0 for no effect and ±100 for the full control effect.
SMILES,TDP1 block,IL-1B inflam inh,TDP1 cell CPT,Giardia killer,ELG1 repair inh,TDP1 cell noCPT
COc1ccc(OC)c2sc(N(CCN(C)C)C(=O)c3ccc4ccccc4c3)nc12,16%,-27,?,4,13%,?
COc1ccccc1CN1C(=O)c2cccc3cccc(c23)C1=O,1%,-6,-19%,-3,3%,?
CC(=O)c1cccc(OCc2cc(C(=O)NCCC3=CCCCC3)no2)c1,2%,-10,?,-26,?,?
CC1=C(C(=O)N(C(C)C)C(C)C)CC(CC(=O)NC2CCCC2)C(=O)N1CCC1=CCCCC1 (centres undefined),/,?,?,/,/,23µM*
COc1ccc2c(=O)c3c(=O)n(Cc4ccco4)c(-c4cc(OC)c(OC)c(OC)c4)nc3oc2c1,3%,52,?,-10,13µM*,?
CC(C)c1cccc(-c2ccc3c(c2)S(=O)(=O)c2cccc(C(=O)NCc4ccccc4Cl)c2C3=O)c1,-1%,18,2.6µM*,-28,25%,6.5µM*
O=C(Nc1cccc(Cl)c1Cl)c1cc2nc(-c3ccc(Cl)cc3)cc(C(F)(F)F)n2n1,3%,/,-22%,/,/,-1%
COc1ccc2nc(N3CCCC(C(=O)NCCCN4C(C)CCCC4C)C3)sc2c1 (centres undefined),-4%,-70*,10%,-3,?,-23%
Cc1csc2c(N3CCN(C(=O)Nc4ccc(Cl)c(Cl)c4)CC3)ncnc12,3%,-78*,?,-17,18µM*,21µM*
Fc1ccc(C[n+]2csc3ccccc32)cc1,9%,-115*,1µM*,-12,5%,0.92µM*
Cc1nn(-c2ccccc2)c(C)c1/C=N/n1c(-c2ccncc2)n[nH]c1=S,/,0,-3%,-13,5%,-19%
O=C(N/N=C/c1sc(=O)n(-c2ccccc2)c1Cl)c1ccncc1,6%,0,?,0,?,?
O=[N+]([O-])c1ccc(CNc2cccc(F)c2)s1,/,-52*,5%,-2,-24%,-28%
COc1ccccc1Nc1nc(N)nc(CCl)n1,/,-100*,18µM*,-16,?,13µM*
Fc1ccc2[nH]c3c(N4CCc5ccccc5C4)ncnc3c2c1,-11%,?,1.8µM*,-3,1.3µM*,1.8µM*
COC(=O)c1ccc(-n2c(C)cc(/C=N/Nc3nc(C)cc(=O)[nH]3)c2C)cc1,/,13,15µM*,8,-19%,16µM*
CNc1oc(-c2ccccc2)nc1S(=O)(=O)c1ccc(C)cc1,5%,-2,-26%,12,3%,-28%
COc1ccc(NC(=O)c2oc3ccccc3c2NC(=O)C2CCCCC2)c(OC)c1,1%,/,10%,/,/,-12%
O=c1c2c(-c3ccccc3)csc2ncn1/N=C/c1c2ccccc2cc2ccccc12,3%,37,?,3,?,16µM*
C[C@H]1CN=C(N(C)C)N1CCC1CCCC1,1%,-12,?,?,?,?
CC(C)c1ccc(/C=C/C(=O)NC(=S)Nc2ccc(CN3CCOCC3)cc2)cc1,7%,-65*,9.2µM*,-5,?,18µM*
COc1ccc(/C=C/C(=O)NCC(=O)N/N=C/c2cccs2)cc1,3%,-5,-19%,7,0%,-21%
CN(C)S(=O)(=O)c1cccc(C(=O)Nc2ccc(N3CCOCC3)cc2)c1,/,24,-25%,9,19%,-16%
CCCOC(=O)c1c(NC(=O)CCC(=O)O)sc2c1CCCCC2,2%,9,19%,-11,13%,-8%
O=C(O)c1ccc2[nH]c3c(c2c1)CCCC3,/,-4,-14%,0,1%,?
